Compound activity as filed in PubChem BioAssay.
MCF10A rereplic – induces DNA re-replication in MCF 10a normal breast cells. MCF 10A DNA re-replication, Hoechst nuclear intensity, 48 h. Potency, µM (series often up to 46.1 µM), for inactives: top-dose activity, positive = re-replication, actives largely listed as activators. 350,000 compounds, 2.9% hits; further: % of control where 0% means no effect; nearly all actives have a fitted effect of over 50% in size
SW480 rerep – induces DNA re-replication in SW480 colon adenocarcinoma cells; SW480 DNA re-replication, Hoechst DNA content imaging, 48 h; 340,000 compounds, 1.8% hits; AID 624297; Potency, µM (doses to about 46.1 µM), without a hit: at the highest dose re-replication activation, most hits filed as activators; further: % of control where 0% means no effect; nearly all actives have a fitted effect of over 55% in size
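250 cells/well; 23 nL cpd via pin tool; 48 hr, 37 C, 5% CO2; Hoechst 40 min; imager read of total nuclear intensity, ex 405/em 500-530 nm.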
VP16 counter – Gal4-VP16 reporter inhibition counter-screen | Potency, µM (highest dose often 53.6 µM), without a hit: top-dose activity, negative = inhibition, most hits filed as inhibitors | 310,000 compounds, 3.5% hits | AID 2546 | Drosophila S2 Gal4-VP16 UAS-luciferase, luminescence, 20 h;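 further: Gal4-VP16 expression switched on by copper sulfate through the metallothionein promoter; on the % scale 0 is the no-effect control and ±100 the full control effect; nearly all actives have a fitted effect of over 50% in size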
RORgamma inh – inhibitors of mouse ROR gamma transcriptional activity | Drosophila S2 Gal4-RORgamma UAS-luciferase reporter, 20 h | Potency, µM (doses to about 53.6 µM), for inactives: at the top dose activity change, negative = inhibition, actives largely listed as inhibitors | 310,000 compounds, 5.4% hits | P51450 | AID 2551; further: on the % scale 0 is the no-effect control and ±100 the full control effect; nearly all actives have a fitted effect of over 60% in size
Target sequence (P51450 whole entry, looked up, the tested form may be a part): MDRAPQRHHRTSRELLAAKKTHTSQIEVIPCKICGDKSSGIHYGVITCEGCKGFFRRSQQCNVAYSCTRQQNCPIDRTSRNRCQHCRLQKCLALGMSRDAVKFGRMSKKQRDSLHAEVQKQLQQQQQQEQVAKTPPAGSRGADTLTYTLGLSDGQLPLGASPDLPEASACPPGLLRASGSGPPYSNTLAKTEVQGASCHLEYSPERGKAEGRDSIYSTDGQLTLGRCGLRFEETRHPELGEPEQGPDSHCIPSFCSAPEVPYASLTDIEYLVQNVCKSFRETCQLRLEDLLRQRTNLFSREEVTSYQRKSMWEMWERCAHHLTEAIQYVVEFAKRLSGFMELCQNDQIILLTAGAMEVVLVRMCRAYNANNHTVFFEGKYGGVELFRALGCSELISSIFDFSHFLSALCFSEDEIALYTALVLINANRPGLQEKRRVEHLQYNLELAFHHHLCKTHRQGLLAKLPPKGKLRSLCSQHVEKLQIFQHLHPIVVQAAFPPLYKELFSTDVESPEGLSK
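Compounds are pin-transferred onto Drosophila Schneider cells expressing a copper-inducible Gal4–ROR gamma transactivation domain fusion. After 1 hr, copper sulfate is added to 700 uM final; luciferase is read 20 hr later.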
ELG1 DNA repair – inhibitors of ELG1-dependent DNA repair in HEK293T cells | HEK293T ELG1-luciferase reporter, luminescence, 16 h; DNA damage induced by 5-fluorouridine | Potency, µM (doses to about 46.1 µM), without a hit: at the top dose activity change, negative = inhibition, hits mostly inhibitors | 330,000 compounds, 2.3% hits | AID 504467; further: on the % scale 0 is the no-effect control and ±100 the full control effect; nearly all actives have a fitted effect of over 55% in size
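Overnight (16 hr) co-exposure of 2,000 cells/well to 5-fluorouridine and compound at 37 °C preceded detection. Luciferase was quantified via ONE-Glo luminescence; loss of signal denotes inhibition.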
Numbers without * were called inactive; ? = inconclusive; . = not tested or not shown; [ ] = another dose, or the depositor's remark. Rows were chosen to be rich in hits. Some 10% of all compounds tested hit in one or more screens of this group. The call rests on the fitted dose curve; in most records, active means well fitted curve in the direction sought with a large enough effect; inconclusive means small, poorly fitted or top-dose-only effect, or another doubt; inactive means no such curve, though single readings can be large; an effect the other way counts as inactive or inconclusive. Potency means the concentration at half of the fitted maximal effect.

SMILES	MCF10A rereplic	SW480 rerep	VP16 counter	RORgamma inh	ELG1 DNA repair
Cc1cc(-n2c(C)cc(C(=O)CCl)c2C)no1	3.3µM*	?	?	6.3µM*	-1%
COc1cc(/C=C/C(=O)OCC(=O)Nc2ccccc2Sc2ccc(Cl)cc2)ccc1O	21µM*	13%	-5%	?	?
Cc1noc(C)c1COc1ccccc1C(=O)NNC(=O)C(C)Oc1ccccc1F (centres undefined)	1%	1%	.	.	0%
Cc1onc(-c2ccccc2Cl)c1C(=O)Nc1nnc(Cc2ccc(Cl)cc2)s1	1%	-2%	?	11µM*	-6%
Cc1ccc(Cn2c(=N)c(C(=O)NCC3CCCO3)cc3c(=O)n4ccccc4nc32)cc1 (centres undefined)	3.3µM*	18µM*	4%	-26%	-5%
O=C(Cc1ccc(Cl)cc1)Nc1ncc([N+](=O)[O-])s1	?	-4%	?	?	?
COc1ccc(C(=O)NCCN2C(=O)S/C(=C\c3cccnc3)C2=O)c(OC)c1OC	23%	1%	?	-21%	?
CCC1CCCCN1CCCNC(=O)CCNC(=O)Cn1cnc2ccccc2c1=O (centres undefined)	-2%	-2%	5%	-12%	1%
CCn1c(SCC(=O)c2ccc(Cl)cc2)nnc1-c1ccoc1C	?	?	?	?	12%
COc1cc(C(=O)Oc2c(OC)cc(C(=S)N3CCOCC3)cc2OC)cc(OC)c1OC	-4%	-5%	-1%	10%	9%
COc1cc(C(=O)Oc2c(CN3CCOCC3)cc(Cl)c3cccnc23)cc(OC)c1OC	?	?	2.5µM*	4.5µM*	?
CC(=O)Nc1ccccc1OCc1nnc(-c2ccccc2Cl)o1	1%	-61%	0%	-8%	9%
Cc1cc(Sc2nnc(/N=C/N(C)C)s2)c2ccccc2n1	9.2µM*	?	?	8.9µM*	-4%
CCC(C)(C)NC(=O)C(c1ccccn1)N(C(=O)c1csnn1)C1CCCCC1 (centres undefined)	7.3µM*	4%	-9%	35%	6%
CC(C)(C)NC(=O)/C(=C/c1ccco1)c1ccccc1	0%	-1%	0%	22%	2%
CC(=O)c1c(C)[nH]c(C(=O)OCC(=O)Nc2ccccc2Cl)c1C	7%	0%	14%	31%	8.2µM*
Cc1ccc(-c2cc(-c3ccccc3)c(C#N)c(N)n2)o1	18µM*	18µM*	?	20µM*	?
CC(=O)NCC(=O)OC(C(=O)c1ccccc1)c1ccc(Cl)cc1 (centres undefined)	-3%	3%	-7%	-6%	-10%
COC(=O)CC(=O)CSc1nc2c(cc1C#N)CCCCC2	?	-9%	-30%	?	?
O=C(Nc1nc2ccccc2[nH]1)c1ccccc1	4%	3%	7.9µM*	6.3µM*	?
CCOC(=O)Cc1c(C)nc2c(-c3ccccc3)c(C)[nH]n2c1=O	-5%	3%	2%	34%	6%
COc1cc(Br)cc(/C=C/c2ccc3cccc(O)c3n2)c1O	16µM*	34%	3.2µM*	2.5µM*	7.3µM*
Cc1ccc(S(=O)(=O)N2CCCC(C(=O)NCc3ccccn3)C2)cc1 (centres undefined)	1%	-5%	5%	69%	7%
O=C(O)CCCC/C=C(\c1ccccc1)c1cccnc1	-3%	-4%	-1%	-15%	.
Cc1ccc(S(=O)(=O)/C(C#N)=C/c2c(N3CC(C)OC(C)C3)nc3ccccn3c2=O)cc1 (centres undefined)	6%	2%	-5%	-2%	-8%
SMILES	MCF10A rereplic	SW480 rerep	VP16 counter	RORgamma inh	ELG1 DNA repair
CNc1c([N+](=O)[O-])cnn1-c1ccc(Cl)cc1	3%	-11%	-2%	2%	7%
O=C(Nc1nnc(C2=COCCO2)o1)c1cccc(C(F)(F)F)c1	?	13%	0.32µM*	0.56µM*	-1%
CCN(CC(=O)Nc1c(F)cccc1F)C(=O)c1cccc(S(=O)(=O)NCc2ccccc2)c1	-2%	?	.	.	8%
Cc1[nH]c2ccccc2c1SCC(=O)N1CCCCCC1	?	-24%	5%	0%	-10%
CCCCNc1nc(N)nc(-c2cc(Cl)ccc2O)n1	21µM*	?	-9%	32%	?
CN(C)c1ccc(C(=C2C=CC(=[N+](C)C)C=C2)c2c(O)c(S(=O)(=O)[O-])cc3cc(S(=O)(=O)O)ccc23)cc1	-2%	-1%	8.9µM*	8.9µM*	.
CCc1ccc(NC(=O)c2cc(C)no2)cc1	16%	-2%	?	15%	?
CSc1ccc(/C=N/NC(=O)CNc2cccc3ccccc23)cc1	?	1%	?	35µM*	24%
COc1ccc(CN(CCC(c2ccccc2)c2ccco2)C(=O)c2ccco2)cc1 (centres undefined)	?	-4%	4%	26%	?
CCOC(=O)C1=C(N)Oc2cc(O)ccc2C1c1cccc([N+](=O)[O-])c1 (centres undefined)	8.2µM*	?	-4%	-4%	-13%
O=C1SC(SCc2ccccc2Cl)=N/C1=C\c1ccc(C(=O)O)cc1	?	?	-3%	35%	-4%
O=[N+]([O-])c1cc(S(=O)(=O)C(F)(F)F)ccc1Sc1nc2ccccc2[nH]1	3.7µM*	?	?	?	?
COc1ccc(-c2cc(C(=O)Nc3c(C)nn(Cc4ccccc4Cl)c3C)no2)cc1OC	29%	-2%	-7%	24%	23µM*
Cc1ccc(C(=O)NC(=S)NCC2CCCO2)cc1[N+](=O)[O-] (centres undefined)	6%	1%	?	7.1µM*	-13%
C/C(=N/NC(=O)c1ccncc1)c1cc2ccc(O)cc2oc1=O	?	61%	-4%	12%[10 µM]	-2%
CCN(CC(=O)Nc1sc2c(c1C#N)CCC(C)C2)CC(=O)NC1CCS(=O)(=O)C1 (centres undefined)	2%	?	4%	?	18µM*
Oc1ccc2ccccc2c1/C=N/Nc1ccccc1	9%	-3%	?	?	?
Cc1ccsc1/C=C(\C(=O)c1ccc(OC(C)C)cc1)c1nc2ccccc2o1	18%	8.2µM*	-9%	?	?
CCOc1cc(Cl)c(NC(=O)CC)cc1OCC	-1%	18µM*	-14%	-20%	2%
COc1ccc(CN(C(=O)/C=C/C(=O)c2ccc(OC)cc2O)C(C(=O)NC2CCCCC2)c2ccncc2)cc1 (centres undefined)	14%	?	1%	-14%[10 µM]	16µM*
O=C1OCC2=C1C(c1ccccc1)CC(=O)N2c1ccccc1 (centres undefined)	-11%	-8%	-3%	-8%	10%
Cc1ccc(O)c(N=Nc2ccccc2)n1	0%	-9%	2.8µM*	1µM*	.
Cc1ccc(-c2csc(NC(=O)CSc3nnc4c(n3)[nH]c3ccccc34)n2)cc1	16µM*	?	-10%	?	?
O=C(O)c1ccc2c(c1)C(=O)N(CCCCCCCN1C(=O)c3ccc(C(=O)O)cc3C1=O)C2=O	?	-8%[1.84 µM]	-2%	4%	11%
CCOC(=O)c1ccc(NC(=S)Nc2ccccc2)cc1	0%	?	-13%	?	24%
CC1=NN(C(=O)c2ccccc2F)C(O)(c2ccc(Cl)cc2)C1 (centres undefined)	?	-7%	6.3µM*	5.6µM*	5%
CCOC(=O)CC1CCCCN1Cc1nc(-c2ccc(F)c(OC)c2)oc1C (centres undefined)	14%	-4%	-13%	3.5µM*	-9%
